Records with an inconclusive call do not appear. Calls of active or inactive are those of the source. Rule as the data show it, unless noted: active = inhibition above about 80%; inactive = the rest.
Legend:
[1] = growth inhibition of DIPG glioma cells, dose response, cell-based, SU-DIPG-XVII, MIPE5.0, CellTiter-Glo, qHTS (AID 1347060; cut-off not given, nearly all actives have AC50 up to about 26 µM;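 as to AC50: cells exposed to compound for 48 hours before viability readout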); settings: SU-DIPG-XVII viability, CellTiter-Glo ATP luminescence
[2] = growth inhibition of DIPG glioma cells, dose response, cell-based, SU-DIPG-XIII, MIPE5.0, CellTiter-Glo, qHTS (AID 1347064; cut-off not given, nearly all actives have AC50 up to about 23 µM;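 as to AC50: cells exposed to compound for 48 hours before the viability read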); settings: SU-DIPG-XIII viability, CellTiter-Glo ATP luminescence
[3] = viability loss in pontine glioma line – cell-based, SU-DIPG-XXV, MIPE5.0, CellTiter-Glo, qHTS, dose response (AID 1347065; cut-off not given, nearly all actives have AC50 up to about 26 µM;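 also: cells exposed to compound for 48 hours before ATP readout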); settings: CellTiter-Glo ATP luminescence
[4] = JHH-DIPG-1 glioma cell viability, MIPE5.0 library, CellTiter-Glo luminescence, qHTS (AID 1347067; cut-off not given, nearly all actives have AC50 up to about 26 µM;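 also: cells exposed to compound for 48 hours before readout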); settings: JHH-DIPG-1 glioma viability, CellTiter-Glo ATP luminescence
[5] = SU-DIPG-XXV glioma cell viability, MIPE5.0 library, qHTS (AID 1347068; cut-off not given, nearly all actives have IC50 up to about 30 µM;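 as to IC50: cells exposed to compound for 48 hours before viability readout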)
[6] = LFS_MB_P medulloblastoma growth inhibition, cell-based, chromothripsis tumors, cisplatin or BGB combos (AID 1671449); settings: LFS_MB_P medulloblastoma cells;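 also: cells exposed for 96 hours; 0% = vehicle DMSO and 100% = killing by high DMSO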
[7] = HDN33 neuroblastoma growth inhibition, cell-based, chromothripsis tumors, cisplatin or BGB combos (AID 1671450); settings: HDN33 neuroblastoma cells, stronger effect = higher value;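 also: cells exposed to compound for four days; 0% = vehicle DMSO and 100% = cell killing by high DMSO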
[8] = ICB984 medulloblastoma cell growth inhibition, synergistic combos for chromothripsis tumors, cisplatin or BGB combos (AID 1671451; call rule not given here;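 also: cells exposed for 96 hours before readout; 0% = vehicle DMSO and 100% = killing by high DMSO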); settings: ICB984 medulloblastoma cells, drug combinations, stronger effect = higher value
[9] = LFS_MB_1R medulloblastoma cell growth inhibition, synergistic combos for chromothripsis tumors, cisplatin or BGB combos (AID 1671452); settings: LFS_MB_1R medulloblastoma cells, stronger effect = higher value;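 also: cells exposed for 96 hours before readout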
[10] = HTB85 osteosarcoma cell growth inhibition, synergistic combos for chromothripsis tumors, BGB or cisplatin IC20 combos (AID 1671453); settings: HTB85 osteosarcoma cells, drug combinations, stronger effect = higher value;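 also: cells exposed for 96 hours before readout; 0% = vehicle DMSO and 100% = high DMSO killing control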
[11] = CRL2098 osteosarcoma cell growth inhibition, synergistic combos for chromothripsis tumors, BGB or cisplatin IC20 combos (AID 1671454); settings: CRL2098 osteosarcoma cells, drug combinations, stronger effect = higher value;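 also: cells exposed for 96 h before readout; 0% = vehicle DMSO and 100% = killing by high DMSO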
[12] = HD-MB03 medulloblastoma cell growth inhibition, synergistic combos for chromothripsis tumors, BGB or cisplatin IC20 combos (AID 1671455; in the data active = inhibition above about 83%;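 also: 0% = vehicle DMSO and 100% = high DMSO as cytotoxic control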); settings: HD-MB03 medulloblastoma cells, stronger effect = higher value
[13] = UWB1.289 ovarian carcinoma cell growth inhibition, synergistic combos for chromothripsis tumors, BGB or cisplatin combos (AID 1671456); settings: UWB1.289 ovarian carcinoma cells, stronger effect = higher value;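 also: cells exposed to compound for four days; 0% = vehicle DMSO and 100% = killing by high DMSO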
[14] = MDA-MB-436 breast carcinoma cell growth inhibition, synergistic combos for chromothripsis tumors, BGB or cisplatin combos (AID 1671458; call rule not given here;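 also: cells exposed for 96 hours; 0% = vehicle DMSO and 100% = killing by high DMSO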); settings: MDA-MB-436 breast carcinoma growth inhibition, drug combinations, stronger effect = higher value
[15] = growth inhibition of BT084 medulloblastoma cells, cell-based, ICGC_MB145, cisplatin and BGB IC40 combos (AID 1671461); settings: drug combinations, stronger effect = higher value;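 also: cells exposed to drugs for 96 hours; 0% = vehicle DMSO and 100% = high DMSO full killing control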
[16] = growth inhibition of RCMB18 medulloblastoma cells, cell-based, cisplatin and BGB IC40 combos (AID 1671462); settings: stronger effect = higher value;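 also: cells exposed to compound for four days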
[17] = growth inhibition of CRL1545 osteosarcoma cells, cell-based, cisplatin and BGB IC20 combos (AID 1671464); settings: stronger effect = higher value;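 also: cells exposed to compound for 96 hours before readout; 0% = vehicle DMSO and 100% = high DMSO killing control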
[18] = sensitizers of A549 cells to miR-34 induction, primary screen, imaging, A549 dox-inducible miR-34, nuclei and caspase counts (AID 1347080;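 active = compounds whose cell count with miR-34 switched on is under 0.7 times the count with it off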); settings: A549 miR-34 inducible, Hoechst nuclei count, 48 h
[19] = survival rescue of mitochondrial mutant cells in low glucose, primary screen, MELAS cybrids, Rieske KO mouse fibroblasts, CellTiter-Glo (AID 1508586;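 active = mean z-score across replicates of 1.96 or higher in either the MELAS or the Rieske mutant cell line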;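 also: z relative to plate mean and SD of compound and empty wells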)
[20] = at 0.5 µM, stronger effect = higher value
[21] = measured here: combination with BGB IC20, at 0.005 µM
[22] = measured here: combination with BGB IC40, at 0.005 µM
[23] = measured here: combination with BGB IC40, at 0.05 µM
[24] = measured here: combination with cisplatin, at 0.5 µM, stronger effect = higher value
[25] = measured here: combination with cisplatin, at 5 µM, stronger effect = higher value
[26] = measured here: with BGB IC20 combination, at 0.5 µM
[27] = measured here: with cisplatin IC20 combination, at 0.5 µM
[28] = measured here: 5 uM single agent, at 5 µM
[29] = measured here: combination with cisplatin, at 0.5 µM
[30] = measured here: combination with cisplatin, at 5 µM
[31] = measured here: with BGB IC20, at 0.5 µM
[32] = measured here: with BGB IC20, at 5 µM
[33] = measured here: with cisplatin IC20, at 0.5 µM
[34] = measured here: with cisplatin IC20, at 5 µM
[35] = measured here: combination with BGB at IC20, at 0.5 µM
[36] = measured here: combination with cisplatin at IC20, at 0.5 µM
[37] = measured here: combo with BGB at IC20, at 0.5 µM
[38] = measured here: combo with cisplatin at IC20, at 0.5 µM
[39] = measured here: inhibition with BGB combination, at 0.05 µM
[40] = measured here: inhibition with cisplatin combination, at 0.05 µM
[41] = measured here: BGB combination, at 0.5 µM
[42] = measured here: BGB combination, at 5 µM
[43] = measured here: cisplatin combination, at 0.5 µM
[44] = measured here: cisplatin combination, at 5 µM
[45] = cisplatin combination, at 0.5 µM
[46] = measured here: BGB IC40 combination 0.05 uM, at 0.05 µM
[47] = measured here: BGB IC40 combination, at 0.05 µM

NC1CCC(N[C@@H]2C[C@H]2c2ccccc2)CC1 (some centres undefined)
outcome [1]: inactive | outcome [2]: inactive | outcome [3]: inactive | outcome [4]: inactive | outcome [5]: inactive | inhibition [6, 20]: 20.5% (inactive) | inhibition [6, 21]: -7.63% | inhibition [6, 22]: -36.6% | inhibition [6, 23]: -4.73% | inhibition [6, 24]: 61.5% | inhibition [6, 25]: -33.8% | inhibition ([7]; BGB combo, at 5 µM): -29.3% | inhibition ([7]; at 0.5 µM): -3.39% (inactive) | inhibition ([7]; cisplatin combo, at 5 µM): -5% | inhibition [7, 26]: -15.4% | inhibition [7, 27]: -4.58% | inhibition ([7]; single agent, at 5 µM): -15% | inhibition ([8]; BGB IC20 combo, at 0.005 µM): 1.45% | inhibition ([8]; BGB IC40 combo, at 0.005 µM): -40% | inhibition ([8]; BGB IC40 combo, at 0.05 µM): -44.5% | inhibition ([8]; at 0.5 µM): -31.6% (inactive) | inhibition ([8]; cisplatin combo, at 0.05 µM): -50.3% | inhibition ([8]; cisplatin combo, at 0.5 µM): -54.9% | inhibition ([8]; cisplatin combo, at 5 µM): -29.9% | inhibition [8, 28]: -0.182% | inhibition ([9]; at 0.5 µM): -25.6% (inactive) | inhibition [9, 23]: -43.6% | inhibition [9, 29]: -41.7% | inhibition [9, 30]: -14.7% | inhibition ([10]; at 0.5 µM): 0.26% (inactive) | inhibition [10, 31]: 13% | inhibition [10, 32]: 4.36% | inhibition [10, 33]: -8.09% | inhibition [10, 34]: 0.769% | inhibition ([10]; single agent, at 5 µM): 26.6% | inhibition ([11]; at 0.5 µM): -30% (inactive) | inhibition [11, 35]: 8.8% | inhibition [11, 36]: -54.3% | inhibition ([12]; at 0.5 µM): -7.1% (inactive) | inhibition [12, 37]: -21.2% | inhibition [12, 38]: 17.1% | inhibition ([13]; at 0.5 µM): -1.76% (inactive) | inhibition [13, 39]: -8.52% | inhibition [13, 40]: -20.9% | inhibition ([14]; at 0.5 µM): -9.19% (inactive) | inhibition [14, 41]: -1.28% | inhibition [14, 42]: -16.2% | inhibition [14, 43]: -20.5% | inhibition [14, 44]: -12.9% | inhibition ([15]; at 0.5 µM): -8.52% (inactive) | inhibition [15, 45]: -9.89% | inhibition ([15]; cisplatin combination, at 5 µM): -5.53% | inhibition [15, 46]: 65.9% | inhibition ([15]; single agent, at 5 µM): 3.43% | inhibition ([16]; at 0.5 µM): -11.5% (inactive) | inhibition ([16]; cisplatin combo, at 5 µM): -6.41% | inhibition [16, 47]: -13.6% | inhibition [16, 29]: -9.08% | inhibition ([16]; single agent, at 5 µM): -32.3% | inhibition ([17]; at 0.5 µM): -40.7% (inactive) | inhibition [17, 26]: -47.5% | inhibition [17, 27]: -37.3% | inhibition ([17]; single agent, at 0.05 µM): -32.5% | inhibition ([17]; single agent, at 5 µM): -26.5%

CC(=O)Nc1ccc(C(=O)Nc2ccccc2N)cc1
AC50 [1]: 13.2 µM (active) | AC50 [2]: 9.34 µM (active) | AC50 [3]: 9.34 µM (active) | AC50 [4]: 10.5 µM (active) | IC50 [5]: 10.5 µM (active) | fold change ([18]; stronger effect = lower value, cell number ratio, induced over uninduced): 0.986 (inactive) | fold change ([18]; measured here: relative caspase fold change +Dox/-Dox): 1.15 | cell count ([18]; measured here: total cells with miR-34 induction, stronger effect = lower value): 4760 | cell count ([18]; measured here: total cells without miR-34 induction): 4820 | z-score ([19]; MELAS cybrid survival, CellTiter-Glo 48 h, stronger effect = higher value): -0.168 (inactive) | z-score ([19]; Rieske KO mouse fibroblast survival, CellTiter-Glo 72 h): -0.712 | inhibition [6, 20]: 88.2% (active) | inhibition [6, 21]: -32.9% | inhibition [6, 22]: 90.3% | inhibition [6, 23]: -22.7% | inhibition [6, 24]: 113% | inhibition [6, 25]: 85.2% | inhibition ([7]; BGB combo, at 5 µM): 47.2% | inhibition ([7]; at 0.5 µM): 8.49% (inactive) | inhibition ([7]; cisplatin combo, at 5 µM): 53.7% | inhibition [7, 26]: 4.99% | inhibition [7, 27]: 18.6% | inhibition ([7]; single agent, at 5 µM): 41.8% | inhibition ([8]; BGB IC20 combo, at 0.005 µM): -11.5% | inhibition ([8]; BGB IC40 combo, at 0.005 µM): -4.35% | inhibition ([8]; BGB IC40 combo, at 0.05 µM): 23.2% | inhibition ([8]; at 0.5 µM): -24.7% (inactive) | inhibition ([8]; cisplatin combo, at 0.05 µM): 19.5% | inhibition ([8]; cisplatin combo, at 0.5 µM): -38.2% | inhibition ([8]; cisplatin combo, at 5 µM): -5.64% | inhibition [8, 28]: -13.9% | inhibition ([9]; at 0.5 µM): -13.9% (inactive) | inhibition [9, 23]: -36.6% | inhibition [9, 29]: -17.4% | inhibition [9, 30]: 75.4% | inhibition ([10]; at 0.5 µM): 3.06% (inactive) | inhibition [10, 31]: 23.1% | inhibition [10, 32]: 53.4% | inhibition [10, 33]: -11.1% | inhibition [10, 34]: 56.6% | inhibition ([10]; single agent, at 5 µM): 37.1% | inhibition ([11]; at 0.5 µM): -31.5% (inactive) | inhibition [11, 35]: -48.1% | inhibition [11, 36]: -8.49% | inhibition ([12]; at 0.5 µM): -2.82% (inactive) | inhibition [12, 37]: -7.4% | inhibition [12, 38]: -4.11% | inhibition ([13]; at 0.5 µM): 0.73% (inactive) | inhibition [13, 39]: -12.2% | inhibition [13, 40]: -6.67% | inhibition ([14]; at 0.5 µM): -2.64% (inactive) | inhibition [14, 41]: 6.02% | inhibition [14, 42]: 12.4% | inhibition [14, 43]: -26.9% | inhibition [14, 44]: 14.4% | inhibition ([15]; at 0.5 µM): 25.3% (inactive) | inhibition [15, 45]: 14.2% | inhibition ([15]; cisplatin combination, at 5 µM): 63.9% | inhibition [15, 46]: -33.4% | inhibition ([15]; single agent, at 5 µM): 40.7% | inhibition ([16]; at 0.5 µM): 16.2% (inactive) | inhibition ([16]; cisplatin combo, at 5 µM): 82.6% | inhibition [16, 47]: -4.7% | inhibition [16, 29]: 20.8% | inhibition ([16]; single agent, at 5 µM): 47.6% | inhibition ([17]; at 0.5 µM): 35.2% (inactive) | inhibition [17, 26]: 11.6% | inhibition [17, 27]: 46.2% | inhibition ([17]; single agent, at 0.05 µM): -7.31% | inhibition ([17]; single agent, at 5 µM): 44%

From PubChem BioAssay
